Screens: PubChem BioAssay, several laboratories
This is a sample that favours compounds with a hit; in the whole collection about 1.5% have one here.
PrPC TRFRET = cell surface PrPC inhibition, primary TR-FRET screen; P04156; TR-FRET read-out; inhibition, % at 13.8 µM; 370,000 tested, 0.43% active; in the data active = inhibition above about 24%; note: 0% = median of the test wells and 100% = reference compound wells
VHR inh abs = DUSP3 (human) phosphatase inhibition. P51452. recombinant VHR phosphatase, pNPP absorbance. inhibition, % at 13.3 µM. 290,000 tested, 0.52% active. AID 1654; in the data active = inhibition above about 50%
Target sequence (P51452 whole entry, looked up): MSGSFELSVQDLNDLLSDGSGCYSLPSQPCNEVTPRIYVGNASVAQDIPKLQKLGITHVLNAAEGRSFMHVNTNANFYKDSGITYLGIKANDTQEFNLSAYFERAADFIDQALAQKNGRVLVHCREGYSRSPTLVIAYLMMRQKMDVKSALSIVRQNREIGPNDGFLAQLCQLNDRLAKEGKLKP
Vc quorum ag = induces V. cholerae light production without autoinducers; 350,000 tested, 0.16% active; activation, % at 18.7 µM; V. cholerae BH1578 lux reporter, luminescence, 6 h; in the data active = activation mostly above about 9.7%, no sharp cut-off
CCHF vOTU inh = blocks the CCHF virus ovarian tumor domain protease | CCHFV vOTU protease, Pep-AMC fluorescence | inhibition, % at 11.5 µM | 370,000 tested, 0.55% active | AID 651958; in the data active = inhibition above about 30%; note: 0% = vehicle wells with enzyme and 100% = no enzyme wells
SSB-PriA inh = K. pneumoniae PriA-SSBct interaction inhibition; inhibition, % at 33 µM; AID 1272365; 430,000 tested, 0.6% active; AlphaScreen SSBct-PriA binding, biotinylated peptide; in the data active = inhibition mostly above about 37%, no sharp cut-off; inactive = mostly below about 20%;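 note: plate controls were negative control peptide for no effect and reference peptide for full effect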
TcdB GH inh = TcdB glycohydrolase inhibition; 350,000 tested, 0.24% active; TcdB glycohydrolase enzymatic assay, plate reader; P18177; inhibition, % at 9.99 µM; AID 652162; in the data active = inhibition above about 10%
An asterisk follows results filed as active; i = inactive; . = no result given; + = active, no number; ! = not confirmed by another sample.

SMILES | PrPC TRFRET | VHR inh abs | Vc quorum ag | CCHF vOTU inh | SSB-PriA inh | TcdB GH inh
Clc1cc2cccnc2c2ncccc12 | 16 | . | -1 | 2 | 99* | 1
COc1cc(C(=O)NC2CCCCN(Cc3cccc(Cl)c3)C2=O)cc(OC)c1OC (stereo not drawn) | 2 | . | . | -6 | . | .
O=C(O)c1ccccc1NC(=S)NC(=O)c1sc2ccccc2c1Cl | 26* | -3 | 0 | -4 | -9 | 2
CCOc1cc(-c2nnc(NC(=O)c3ccc(N4C(=O)CCC4=O)cc3)o2)cc(OCC)c1OCC | . | . | . | . | -16 | .
Cc1ccc(C(=O)Nc2nc(-c3ccccn3)cs2)cc1-n1cccc1 | . | . | . | . | 103* | .
COC(=O)c1ccc(/C=N\N2CCN(c3ccccc3)CC2)cc1 | -4 | 51* | 0 | 1 | . | -1
CN(C)CCN(C(=O)c1cccc2ccccc12)c1nc2cc3c(cc2s1)OCO3 | -7 | -2 | i | -7 | 47* | -1
CCCN1CCCc2cc(CCNS(=O)(=O)c3ccccc3Cl)ccc21 | . | . | . | . | +! | .
COc1ccc(-c2csc(NC(=O)c3ccccc3F)c2C(=O)O)cc1 | 12 | -9 | -1 | 4 | -14 | 11*
O=C(CCn1cnc2ccccc2c1=O)N1CCC(c2nnc(C3CC3)o2)CC1 | . | . | . | . | -15 | .
CC(C)Sc1ccc(CC(=O)NCC2(c3ccc(F)cc3)CC2)cc1 | . | . | . | . | -6 | .
FC(F)(F)c1nnc2sc(-c3ccncc3)nn12 | -2 | 2 | i | 0 | -9 | .
O=C(Nc1ncn[nH]1)c1ncc(-c2ccc(Cl)cc2)o1 | . | . | . | . | 69* | .
COCCNC(=O)c1cc2c(c(-c3cccc(C#CCN(C)C)c3)n1)[C@H](CCO)N(S(=O)C(C)(C)C)C2 (stereo partly drawn) | . | . | . | . | . | 10*
CCOC(=O)N1CCN(C(=S)NC(=O)c2cccc(OC)c2)CC1 | 0 | . | i | 4 | . | 0
COc1ccc(OC)c2sc(N(CCCn3ccnc3)C(=O)c3ccco3)nc12 | . | . | . | . | 59* | .
COc1ccc(-c2csc(NNC3=NCCCCC3)n2)cc1 | -1 | 42 | . | 5 | -8 | 0
OCC[C@@H]1C[C@@H](O)[C@H](O)[C@]2(CCCc3ccccc3O2)O1 | -1 | 52* | i | 4 | -22 | 1
COc1cccc(CC(=O)NC2CCCN(Cc3ccc(Cl)cc3)C2)c1 (stereo not drawn) | 3 | 53* | 19 | -8 | -9 | 0
CCn1c(=O)n(CC)c2cc(N3CCCC3)c(NC(=O)c3c(F)cccc3F)cc21 | -1 | 57* | i | 3 | 37 | 1
COC(=O)C1=C(c2cccc(OCc3ccccc3)c2)C[C@@H]2CC[C@H]1N2C(=O)NCc1ccc(N(C)C)cc1 | 10 | . | -1 | 1 | 56* | 0
Cc1ccc2c(c1)C1CC(C)(O2)N(c2cccc(C(=O)N3CCN(c4ccccn4)CC3)c2)C(=O)N1 (stereo not drawn) | 6 | 56* | 0 | 12 | 7 | 1
O=C(Cc1cc(=O)[nH]c(SCC(=O)Nc2cccc(Cl)c2)n1)NCc1cccs1 | . | . | . | . | 5 | .
O=C(NN=Cc1ccc(Br)s1)Nc1ccccc1 | . | . | . | . | 0 | .
O=C(N[C@H]1CCN(c2ccc(-c3ccccc3F)nn2)C1)c1cnccn1 | . | . | . | . | -18 | .
SMILES | PrPC TRFRET | VHR inh abs | Vc quorum ag | CCHF vOTU inh | SSB-PriA inh | TcdB GH inh
CC(=O)C(=Cc1ccc(-c2cc(Cl)ccc2Cl)o1)C(C)=O | . | . | . | . | 31 | .
COc1cc2c(cc1OC)C(C)N(C(=O)c1sccc1C)CC2 (stereo not drawn) | -5 | 52* | -3 | 1 | 2 | 2
CCc1cc(-c2n[nH]c(C)c2-c2nc3ccccc3s2)c(O)cc1OCC(=O)NN | -5 | 18 | 0 | 6 | 2 | 0
Cn1c(C(F)(F)F)nn(Cc2cccc(Cl)c2)c1=O | . | . | . | . | -12 | .
CCOC(=O)c1c(-c2cc(OC)c(OC)c(OC)c2)csc1NC(=O)c1ccccc1 | 1 | . | -1 | -4 | . | 1
Cc1cccc(CCNC(=O)C2CCC(=O)N(Cc3ccc(Cl)cc3)C2)n1 (stereo not drawn) | -7 | 12 | i | -1 | -7 | 0
COc1ccccc1NC(=O)CSc1nnc(-c2cccc(C)c2)n1Cc1ccco1 | . | . | . | . | 59* | .
C#CCSc1cccc2cccnc12 | . | . | . | . | 1 | .
O=C(CSc1nnc(-c2ccncc2)o1)N1CCCCCC1 | 3 | 4 | 4 | -3 | -4 | 18*
Cc1ccccc1C1CCN(C(=O)c2cc(-c3cccnc3)on2)CCS1 (stereo not drawn) | . | . | . | . | -9 | .
CCCc1cc(=O)[nH]c(-n2nc(C)cc2NC(=O)C(=O)NCc2ccc(F)cc2)n1 | . | . | . | . | -14 | .
N#Cc1nc(COc2ccccc2Cl)oc1N1CCCCCC1 | 0 | 12 | 0 | -3 | 0 | -3
O=C(CCn1c2c(c3ccccc31)CCCC2)NNC(=O)c1ccc(Cl)c([N+](=O)[O-])c1 | -10 | 52* | 0 | -4 | -6 | 0
O=C(Nc1nc(-c2ccccn2)cs1)c1sccc1C1CC1 | . | . | . | . | 114* | .
COC(=O)c1nnn(CC(=O)NC(=O)Nc2cccc(Cl)c2C)c1C(=O)OC | -2 | 51* | i | 12 | 1 | 1
O=C(NCCC(O)c1ccc2c(c1)OCO2)C(=O)Nc1ccon1 (stereo not drawn) | . | . | . | . | -9 | .
Cc1ccc(C(=O)c2no[n+]([O-])c2C(=O)c2ccc(C)cc2)cc1 | -1 | 54* | i | 18 | 14 | 0
CCOc1ccc(CNC(=O)c2cc(-c3sc(C)nc3C)[nH]n2)cc1OCC | . | . | . | . | 3 | .
COc1ccc(CNC(=O)CC(C)c2ccccc2)cc1 (stereo not drawn) | 0 | 1 | -2 | -4 | -4 | 1
O=C(C1CC1(c1ccccc1)c1ccccc1)N1CCOCC1 (stereo not drawn) | 1 | 12 | i | 10 | 55* | .
Nc1nc2c(s1)CCc1ccccc1-2 | 1 | 6 | -1 | -8 | 56*! | 8
O=C1CN(C(=O)CSc2nc3cc(Cl)ccc3c(=O)n2Cc2ccccc2)c2ccccc2N1 | -8 | 16 | 0 | -2 | -7 | 1
COc1cc(/C=C2\C(=O)ON=C2c2ccccc2)cc(OC)c1OC | -9 | 5 | + | -9 | -3 | .
CN(c1ccccc1)S(=O)(=O)c1ccc(C(=O)Nc2nc(-c3ccccn3)cs2)cc1 | . | . | . | . | 52* | .
N[C@@H](Cc1c[nH]c2ccccc12)C(=O)O | . | 6 | . | . | . | .
SMILES | PrPC TRFRET | VHR inh abs | Vc quorum ag | CCHF vOTU inh | SSB-PriA inh | TcdB GH inh
O=C(CN1CCCc2ccccc21)N/N=C\c1cccc([N+](=O)[O-])c1 | . | . | . | . | 5 | .
N#CCc1ccc(C(=O)c2ccccc2F)s1 | -8 | 5 | 25* | 2 | -3 | .
CCCCn1ccnc1C | 6 | 58* | -1 | -7 | -12 | 1
Cc1c(C(=O)N(Cc2ccc(Cl)cc2)C2CCS(=O)(=O)C2)oc2ccccc12 (stereo not drawn) | -9 | 26 | -1 | 4 | 7 | 1
Cc1cc(-c2nnc(SCC(=O)Nc3nccs3)o2)no1 | -1 | 15 | i | 1 | 78* | 1
COc1ccc(-c2nc(CS(=O)CC(=O)NCCCN3CCCC3)c(C)o2)cc1OC (stereo not drawn) | -3 | 7 | -1 | -1 | -5 | .
